Values joined by “and” are separate entries in the source; they are usually repeats but may differ in a detail not shown here. Equal entries are not always repeated. Inconclusive results are not listed. Where a call stands in place of a potency, no number is given. More than one record can exist for a structure, and the calls need not agree. Active and inactive are the calls of the source. Unless noted, the call rests on the fitted dose curve.

One assay in a line: p53 small molecule agonists, cell-based qHTS assay: qHTS cell viability counter screen (AID 1963581). Further: nearly all actives have a fitted effect of over 45% in size. The following applies: p53RE-bla HCT-116 viability, ATP luminescence, 16 h; series mostly up to 66 µM. In a few lines:
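Multiplexed with the reporter read, a CellTiter-Glo step (30 min, room temperature) gauges ATP-based viability of HCT-116 p53RE-bla cells after 16 h compound incubation at 37 C.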
Consider `CC(C)(Oc1ccc(C2CC2(Cl)Cl)cc1)C(=O)O` (configuration not stated), for which the Potency result is “inactive”.
Regarding `OC[C@@H](O)[C@@H](O)[C@H](O)[C@@H](O)CO`, the Potency result is “inactive”.
Take `OC(Cn1cncn1)(Cn1cncn1)c1ccc(F)cc1F`: the Potency result was “inactive”.
For `OCCO`, the Potency entry was “inactive”.
Take `NS(=O)(=O)c1cc2c(cc1Cl)NCNS2(=O)=O`: the Potency entry was “inactive”.
Turning to `O=C(O)Cc1ccccc1Nc1c(Cl)cccc1Cl`, the Potency entry was “inactive”.
As to `CC(C)(C#N)c1cc(Cn2cncn2)cc(C(C)(C)C#N)c1`, the Potency result is “inactive”.
`C[C@]12CC[C@@H]3c4ccc(O)cc4CC[C@H]3[C@@H]1C[C@@H](O)[C@@H]2O`: the Potency result is “inactive”.
Turning to `CC[C@H](C)C(=O)O[C@H]1C[C@@H](C)C=C2C=C[C@H](C)[C@H](CC[C@@H]3C[C@@H](O)CC(=O)O3)[C@H]21`, the Potency result was “inactive”.
Same read-out and setting: for `Cc1nnc(NS(=O)(=O)c2ccc(N)cc2)s1` the value was “inactive”.
Take `NC(=O)c1ccccc1O`: the Potency entry was “inactive”.
Regarding `CC(C)Cc1ccc(C(C)C(=O)O)cc1` (configuration not stated), the Potency entry was “inactive”.
Take `CC(C)(Oc1ccc(Cl)cc1)C(=O)O`: the Potency result was “inactive”.
Consider `COc1ccccc1OCC(O)CO` (configuration not stated), for which the Potency entry was “inactive”.
As to `NC(=O)c1cccnc1`, the Potency result was “inactive”.
Still for that read-out and setting: then `CC(=O)[C@@]1(O)CC[C@H]2[C@@H]3C[C@H](C)C4=CC(=O)C=C[C@]4(C)[C@@]3(F)[C@@H](O)C[C@@]21C`, with “inactive”; and `CC(=O)Nc1nnc(S(N)(=O)=O)s1`, with “inactive”; and `NNCCc1ccccc1`, with “inactive”.
`CCOC(N)=O`: the Potency entry is “inactive”.
Still for that read-out and setting: then `CCCCCCc1ccc(O)cc1O`, with “inactive”.

A short description of a further assay: p53 small molecule agonists, cell-based qHTS assay (AID 1963582; active means well fitted activation curve with a large enough effect in the signal ratio in the repeat runs, not every such curve was filed as active; the % refers to the signal ratio; further: potency means the concentration at half of the fitted maximal effect). Conditions: HCT-116 p53RE-bla reporter, beta-lactamase FRET ratio, 16 h; series mostly up to 66 µM. In a few lines: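 Beta-lactamase reporter cells (p53RE-bla) treated with compounds for 16 h at 37 C; FRET substrate, 2 h, room temperature; fluorescence intensity.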
Consider `O=C1O[C@H]([C@H](O)CO)C(O)=C1O`, for which the Potency entry was “inactive”.
Turning to `COC(=O)c1ccc(O)cc1`, the Potency result is “inactive”.
As to `S=c1nc[nH]c2nc[nH]c12`, the Potency was 9.99 µM (active) and 7.93 µM (active).
Regarding `C[C@]12CCC(=O)C=C1CC[C@@H]1[C@@H]2C(=O)C[C@@]2(C)[C@H]1CC[C@]2(O)C(=O)CO`, the Potency entry was “inactive”.
As for `C/C=C/C(=O)N(CC)c1ccccc1C`, the Potency result was “inactive”.
On to `O=c1c(-c2ccc(O)cc2)coc2cc(O)cc(O)c12`, for which the Potency entry is “inactive”.
As for `CN(N=O)C(=O)N[C@@H]1[C@@H](O)[C@H](O)[C@@H](CO)O[C@@H]1O`, the Potency result was “inactive”.
For `CCCCC1C(=O)N(c2ccccc2)N(c2ccccc2)C1=O`, the Potency result is “inactive”.
Still for that read-out and setting: then `CC12CCC(CC1)C(C)(C)O2`, with “inactive”; and `OC[C@@H](O)[C@@H](O)[C@H](O)[C@H](O)CO`, with “inactive”; and `CCCN(CCC)S(=O)(=O)c1ccc(C(=O)O)cc1`, with “inactive”.
Still for that read-out and setting: then `Cc1ncc([N+](=O)[O-])n1CCO`, with “inactive”; and `CCCCOC(=O)c1ccc(N)cc1`, with “inactive”.
In the case of `C#C[C@]1(O)CC[C@H]2[C@@H]3CCC4=CC(=O)CC[C@@H]4[C@H]3CC[C@@]21CC`, the Potency entry is “inactive”.
The same measure, in the same setting: then `c1ccc2c(c1)c1cccc3ccc4cccc2c4c31`, with 45.4 µM (active) and inactive; and `CC1(C)O[C@@H]2C[C@H]3[C@@H]4C[C@H](F)C5=CC(=O)CC[C@]5(C)[C@H]4[C@@H](O)C[C@]3(C)[C@]2(C(=O)CO)O1`, with “inactive”; and `CC(C)=CCC/C(C)=C/CO`, with “inactive”.
With `CN1C(C(=O)Nc2ccccn2)=C(O)c2ccccc2S1(=O)=O`, the Potency entry is “inactive”.
Same read-out and setting: then `Cc1noc(NS(=O)(=O)c2ccc(N)cc2)c1C`, with “inactive”.
In the case of `Cc1cc(=O)n(-c2ccccc2)n1C`, the Potency result was “inactive”.
In the case of `CC(C)(Oc1ccc(C2CC2(Cl)Cl)cc1)C(=O)O` (configuration not stated), the Potency result is “inactive”.
Regarding `OC[C@@H](O)[C@@H](O)[C@H](O)[C@@H](O)CO`, the Potency entry is “inactive”.
`OC(Cn1cncn1)(Cn1cncn1)c1ccc(F)cc1F`: the Potency entry is “inactive”.
On the same count and under the same terms, then `OCCO`, with “inactive”; and `NS(=O)(=O)c1cc2c(cc1Cl)NCNS2(=O)=O`, with “inactive”.
Regarding `O=C(O)Cc1ccccc1Nc1c(Cl)cccc1Cl`, the Potency entry is “inactive”.
`CC(C)(C#N)c1cc(Cn2cncn2)cc(C(C)(C)C#N)c1`: the Potency entry is “inactive”.
For the molecule `C[C@]12CC[C@@H]3c4ccc(O)cc4CC[C@H]3[C@@H]1C[C@@H](O)[C@@H]2O`, the Potency entry is “inactive”.
In the case of `CC[C@H](C)C(=O)O[C@H]1C[C@@H](C)C=C2C=C[C@H](C)[C@H](CC[C@@H]3C[C@@H](O)CC(=O)O3)[C@H]21`, the Potency entry is “inactive”.
Consider `Cc1nnc(NS(=O)(=O)c2ccc(N)cc2)s1`, for which the Potency result is “inactive”.
For `NC(=O)c1ccccc1O`, the Potency result is “inactive”.
For `CC(C)Cc1ccc(C(C)C(=O)O)cc1` (configuration not stated), the Potency entry is “inactive”.
For the molecule `CC(C)(Oc1ccc(Cl)cc1)C(=O)O`, the Potency entry was “inactive”.
For `COc1ccccc1OCC(O)CO` (configuration not stated), the Potency result is “inactive”.
With `NC(=O)c1cccnc1`, the Potency result was “inactive”.
Take `CC(=O)[C@@]1(O)CC[C@H]2[C@@H]3C[C@H](C)C4=CC(=O)C=C[C@]4(C)[C@@]3(F)[C@@H](O)C[C@@]21C`: the Potency result is “inactive”.
Take `CC(=O)Nc1nnc(S(N)(=O)=O)s1`: the Potency result was “inactive”.
On the same count and under the same terms, for `NNCCc1ccccc1` the value was “inactive”; for `CCOC(N)=O`, “inactive”; for `CCCCCCc1ccc(O)cc1O`, “inactive”.

A short description of the next assay: cAMP Responsive Elements (CRE) small molecule agonists, cell-based qHTS assay (AID 1963590). The following applies: CRE-bla HEK293T, beta-lactamase FRET ratio, 3 h; series mostly up to 92.4 µM. In a few lines: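 Quantitative HTS for CRE agonists: HEK 293T CRE-bla cells, overnight plating, 3 h compound incubation at 37 C/5% CO2, then 2 h room-temperature LiveBLAzer B/G FRET substrate loading.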
Background: qHTS replaces the single test concentration by a dilution series.
On to `O=C1O[C@H]([C@H](O)CO)C(O)=C1O`, for which the Potency result was “inactive”.
Still for that read-out and setting: then `COC(=O)c1ccc(O)cc1`, with “inactive”; and `S=c1nc[nH]c2nc[nH]c12`, with “inactive”.
On to `C[C@]12CCC(=O)C=C1CC[C@@H]1[C@@H]2C(=O)C[C@@]2(C)[C@H]1CC[C@]2(O)C(=O)CO`, for which the Potency result is “inactive”.
Consider `C/C=C/C(=O)N(CC)c1ccccc1C`, for which the Potency entry is “inactive”.
Same read-out and setting: for `O=c1c(-c2ccc(O)cc2)coc2cc(O)cc(O)c12` the value was “inactive”; for `CN(N=O)C(=O)N[C@@H]1[C@@H](O)[C@H](O)[C@@H](CO)O[C@@H]1O`, “inactive”.
With `CCCCC1C(=O)N(c2ccccc2)N(c2ccccc2)C1=O`, the Potency entry was “inactive”.
On to `CC12CCC(CC1)C(C)(C)O2`, for which the Potency result is “inactive”.
With `OC[C@@H](O)[C@@H](O)[C@H](O)[C@H](O)CO`, the Potency result is “inactive”.
In the case of `CCCN(CCC)S(=O)(=O)c1ccc(C(=O)O)cc1`, the Potency entry was “inactive”.
With `Cc1ncc([N+](=O)[O-])n1CCO`, the Potency result was “inactive”.
On the same count and under the same terms, for `CCCCOC(=O)c1ccc(N)cc1` the value was “inactive”; for `C#C[C@]1(O)CC[C@H]2[C@@H]3CCC4=CC(=O)CC[C@@H]4[C@H]3CC[C@@]21CC`, “inactive”.
In the case of `c1ccc2c(c1)c1cccc3ccc4cccc2c4c31`, the Potency entry is “inactive”.
The same measure, in the same setting: then `CC1(C)O[C@@H]2C[C@H]3[C@@H]4C[C@H](F)C5=CC(=O)CC[C@]5(C)[C@H]4[C@@H](O)C[C@]3(C)[C@]2(C(=O)CO)O1`, with “inactive”; and `CN1C(C(=O)Nc2ccccn2)=C(O)c2ccccc2S1(=O)=O`, with “inactive”.
`Cc1noc(NS(=O)(=O)c2ccc(N)cc2)c1C`: the Potency result is “inactive”.
As to `Cc1cc(=O)n(-c2ccccc2)n1C`, the Potency result is “inactive”.
Same read-out and setting: then `CC(C)(Oc1ccc(C2CC2(Cl)Cl)cc1)C(=O)O` (configuration not stated), with “inactive”; and `OC(Cn1cncn1)(Cn1cncn1)c1ccc(F)cc1F`, with “inactive”.
On to `OCCO`, for which the Potency result was “inactive”.
The same measure, in the same setting: for `NS(=O)(=O)c1cc2c(cc1Cl)NCNS2(=O)=O` the value was “inactive”.
As for `O=C(O)Cc1ccccc1Nc1c(Cl)cccc1Cl`, the Potency entry was “inactive”.
Regarding `CC(C)(C#N)c1cc(Cn2cncn2)cc(C(C)(C)C#N)c1`, the Potency result was “inactive”.
In the case of `C[C@]12CC[C@@H]3c4ccc(O)cc4CC[C@H]3[C@@H]1C[C@@H](O)[C@@H]2O`, the Potency result was “inactive”.
As to `CC[C@H](C)C(=O)O[C@H]1C[C@@H](C)C=C2C=C[C@H](C)[C@H](CC[C@@H]3C[C@@H](O)CC(=O)O3)[C@H]21`, the Potency result was “inactive”.
On to `Cc1nnc(NS(=O)(=O)c2ccc(N)cc2)s1`, for which the Potency result is “inactive”.
Consider `NC(=O)c1ccccc1O`, for which the Potency entry is “inactive”.
The same measure, in the same setting: for `CC(C)(Oc1ccc(Cl)cc1)C(=O)O` the value was “inactive”.
Regarding `COc1ccccc1OCC(O)CO` (configuration not stated), the Potency result was “inactive”.
As for `NC(=O)c1cccnc1`, the Potency entry was “inactive”.
Consider `CC(=O)[C@@]1(O)CC[C@H]2[C@@H]3C[C@H](C)C4=CC(=O)C=C[C@]4(C)[C@@]3(F)[C@@H](O)C[C@@]21C`, for which the Potency result was “inactive”.
For the molecule `CC(=O)Nc1nnc(S(N)(=O)=O)s1`, the Potency result was “inactive”.
Regarding `NNCCc1ccccc1`, the Potency result is “inactive”.
Still for that read-out and setting: for `CCOC(N)=O` the value was “inactive”; for `CCCCCCc1ccc(O)cc1O`, “inactive”.
